Experimental findings from PubChem BioAssay (NCI) are described below.

This is part of a sample that, as a whole, favours compounds with a hit. Of some 83,000 tested, about 20% had one in any assay.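 Values shown are percent growth following 48 h exposure of cells in 96-well plates to a single concentration of compound; below 10 was considered active.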 Values without a mark were called inactive. Active and inactive are the calls of the source.

Some test systems named below: SK-MEL-2 melanoma; EKVX NSCLC; SN12C renal; UO-31 renal; ACHN renal; A498 renal; CCRF-CEM leukemia; MOLT-4 leukemia; SR leukemia; RPMI-8226 leukemia; OVCAR-8 ovarian; OVCAR-5 ovarian; OVCAR-4 ovarian; SK-OV-3 ovarian; IGROV1 ovarian; OVCAR-3 ovarian; HS 578T breast; NCI/ADR-RES ovarian; TK-10 renal; CAKI-1 renal.
Common to all, as to experiment: NCI-60 one-dose screen, 48 h (100 = growth as untreated, 0 = no growth, -100 = all killed)
What all share (conditions): 10 µM unless noted

As for `N#CC(C#N)C(C#N)C#N`, the growth in the assay on SK-MEL-2 melanoma is 109%; in the assay with EKVX NSCLC, 99.7%; in the assay with SN12C renal, 99.9%; with UO-31 renal, 89.1%; with ACHN renal, 107%; in the assay with A498 renal, 99%. Moreover, the growth in the assay with CCRF-CEM leukemia was 105%; in the assay on MOLT-4 leukemia, 96.4%; in the assay on SR leukemia, 109%; with RPMI-8226 leukemia it was 107%; in the assay on OVCAR-8 ovarian, 97.4%; with OVCAR-5 ovarian, 111%. The growth in the assay with OVCAR-4 ovarian was 98.6%; with SK-OV-3 ovarian it was 84%; in the assay on IGROV1 ovarian, 112%; in the assay on OVCAR-3 ovarian, 104%; with HS 578T breast, 102%; with NCI/ADR-RES ovarian, 101%.
Consider `Cc1ccc(N/N=C(/C(=O)c2ccc(Cl)cc2)c2nc(C)cc(=O)[nH]2)cc1`, for which the growth with SK-MEL-2 melanoma was 95.3%; with EKVX NSCLC, 91.5%; in the assay with SN12C renal, 100%; in the assay on TK-10 renal it was 136%; with ACHN renal it was 99.1%; in the assay with CAKI-1 renal, 113%. For the same compound, the growth in the assay with A498 renal is 108%; in the assay on CCRF-CEM leukemia, -15.1% (active); in the assay on MOLT-4 leukemia, 98.6%; in the assay on SR leukemia, 84.4%; with RPMI-8226 leukemia it was 85.1%; with OVCAR-8 ovarian it was 101%. Besides, the growth was 122% in the assay with OVCAR-5 ovarian; 116% with SK-OV-3 ovarian; 7.59% (active) with IGROV1 ovarian; 95.8% in the assay with OVCAR-3 ovarian; 99.9% in the assay with HS 578T breast; 103% in the assay with NCI/ADR-RES ovarian.
For `CCN(CC)CCNCC(=O)Oc1ccc(/C=C/C(=O)CC(=O)/C=C/c2ccc(OC(=O)CNCCN(CC)CC)c(OC)c2)cc1OC`, the growth in the assay on SK-MEL-2 melanoma was 10.7%; in the assay with EKVX NSCLC it was 5.1% (active); in the assay on SN12C renal, 4.14% (active); in the assay on TK-10 renal, 50.3%; with ACHN renal, 16.8%; in the assay on CAKI-1 renal, 22%. The growth is 51% in the assay on A498 renal; -30.5% (active) in the assay on CCRF-CEM leukemia; 0.439% (active) in the assay on MOLT-4 leukemia; -1.72% (active) in the assay on SR leukemia; -46.2% (active) with RPMI-8226 leukemia; 3.99% (active) with OVCAR-8 ovarian. Moreover, the growth in the assay on OVCAR-5 ovarian was 36.6%; in the assay with SK-OV-3 ovarian it was 27.3%; in the assay on OVCAR-3 ovarian, 13.3%; with HS 578T breast, -3.97% (active); with NCI/ADR-RES ovarian, 71.6%.
Take `O=C1Nc2ccc(C(=O)O)c(O)c2C1=O`: the growth is 103% with SK-MEL-2 melanoma; 97.8% with EKVX NSCLC; 107% in the assay with SN12C renal; 107% in the assay with TK-10 renal; 104% in the assay on ACHN renal; 92.2% in the assay with CAKI-1 renal. Also, the growth is 102% in the assay on A498 renal; 94.9% in the assay with CCRF-CEM leukemia; 110% in the assay with MOLT-4 leukemia; 105% in the assay on SR leukemia; 107% in the assay on OVCAR-8 ovarian; 95.3% in the assay on OVCAR-5 ovarian. The growth with OVCAR-4 ovarian was 112%; in the assay on SK-OV-3 ovarian it was 110%; in the assay on IGROV1 ovarian, 111%; in the assay with OVCAR-3 ovarian, 113%; in the assay on HS 578T breast, 108%; in the assay with NCI/ADR-RES ovarian, 106%.
With `CC(C)Cn1cnc2c(NCn3nc(-c4cc(Cl)cc(Cl)c4Cl)n(/N=C/c4ccc(Cl)cc4)c3=S)nc3ccccc3c21`, the growth in the assay on SK-MEL-2 melanoma was 81.8%; in the assay with EKVX NSCLC, 70.6%; in the assay with SN12C renal, 85%; in the assay on TK-10 renal, 90.4%; in the assay with ACHN renal, 81.6%; in the assay with CAKI-1 renal, 63.9%. Moreover, the growth is 96.8% in the assay on A498 renal; 82.2% in the assay on MOLT-4 leukemia; 44.3% with RPMI-8226 leukemia; 72.4% in the assay on OVCAR-8 ovarian; 92.1% with OVCAR-5 ovarian; 71.1% in the assay on OVCAR-4 ovarian. In addition, the growth is 110% in the assay on SK-OV-3 ovarian; 4.11% (active) in the assay on IGROV1 ovarian; 98% with OVCAR-3 ovarian; 94% in the assay with HS 578T breast; 56.3% with NCI/ADR-RES ovarian.
As to `N=C1c2nc3n(c2C(=O)c2nc4n(c21)CCCCC4)CCCCC3`, the growth was 118% with SK-MEL-2 melanoma; 103% in the assay with EKVX NSCLC; 106% in the assay on SN12C renal; 142% in the assay with TK-10 renal; 105% in the assay with ACHN renal; 95.1% with CAKI-1 renal. Also, the growth in the assay with A498 renal is 91.6%; in the assay with CCRF-CEM leukemia, 104%; in the assay on MOLT-4 leukemia, 93.7%; with SR leukemia, 91.8%; in the assay on RPMI-8226 leukemia it was 99.1%; in the assay with OVCAR-4 ovarian, 93.2%. Besides, the growth in the assay on SK-OV-3 ovarian is 107%; in the assay with IGROV1 ovarian it was 130%; in the assay with OVCAR-3 ovarian it was 111%; with HS 578T breast, 112%; with NCI/ADR-RES ovarian it was 110%.
As for `COP(=O)(OC)C(c1ccc(O)cc1)(c1ccc(O)cc1)c1ccc(O)cc1`, the growth with SK-MEL-2 melanoma is 101%; in the assay on EKVX NSCLC, 113%; in the assay on SN12C renal, 105%; in the assay on TK-10 renal it was 124%; in the assay on ACHN renal it was 103%; with CAKI-1 renal, 94.9%. Moreover, the growth is 98.7% in the assay on A498 renal; 5.74% (active) in the assay with CCRF-CEM leukemia; 94.3% with MOLT-4 leukemia; 93.4% with SR leukemia; 99.3% in the assay on RPMI-8226 leukemia; 97.2% in the assay on OVCAR-8 ovarian. Also, the growth was 124% in the assay with OVCAR-5 ovarian; 99.3% in the assay on OVCAR-4 ovarian; 122% in the assay on SK-OV-3 ovarian; 11.3% in the assay on IGROV1 ovarian; 81.3% with OVCAR-3 ovarian; 98.8% in the assay on HS 578T breast.
As for `CCC(=O)Nc1cc2c(cc1Cl)-c1ccccc1C2`, the growth in the assay with SK-MEL-2 melanoma is 97.5%; with EKVX NSCLC, 57.1%; in the assay on SN12C renal, 68.7%; in the assay on TK-10 renal, 110%; with ACHN renal, 87.1%; in the assay with CAKI-1 renal it was 83.6%. The growth with A498 renal is 83.6%; with CCRF-CEM leukemia it was 72.3%; in the assay on MOLT-4 leukemia it was 82.1%; with SR leukemia, 101%; in the assay with OVCAR-8 ovarian it was 98%; in the assay on OVCAR-5 ovarian, 85.5%. Besides, the growth with OVCAR-4 ovarian is 101%; with SK-OV-3 ovarian, 107%; in the assay with IGROV1 ovarian, 86.4%; with OVCAR-3 ovarian, 106%; in the assay on HS 578T breast, 111%; in the assay with NCI/ADR-RES ovarian, 90.1%.
